Hits are enriched below; roughly 11% of the tested compounds scored in any of these assays.
ALDH1A1 block: qHTS Assay for Inhibitors of Aldehyde Dehydrogenase 1 (ALDH1A1); Aldehyde dehydrogenase 1A1 (Homo sapiens), P00352; Potency, µM (doses to about 75.3 µM), hits mostly inhibitors; Purified ALDH1A1, NADH fluorescence, propionaldehyde substrate; 220,000 compounds, 7.3% hits
GoLoco inh red: qHTS Assay for Inhibitors of RGS12 GoLoco Motif Activity (Red Fluorophore); Gai1:RGS12 GoLoco peptide FP, rhodamine, 10 min; Guanine nucleotide-binding protein G(i) subunit alpha-1 (Homo sapiens), P63096; Potency, µM (doses to about 61.6 µM), hits mostly inhibitors; 230,000 compounds, 0.44% hits; active means well fitted inhibition curve with a large enough effect, not every such curve was filed as active; inactive means no such curve, though single readings can be large or run the other way; further: nearly all actives have a fitted effect of over 30% in size
Target sequence (P63096 whole entry, looked up): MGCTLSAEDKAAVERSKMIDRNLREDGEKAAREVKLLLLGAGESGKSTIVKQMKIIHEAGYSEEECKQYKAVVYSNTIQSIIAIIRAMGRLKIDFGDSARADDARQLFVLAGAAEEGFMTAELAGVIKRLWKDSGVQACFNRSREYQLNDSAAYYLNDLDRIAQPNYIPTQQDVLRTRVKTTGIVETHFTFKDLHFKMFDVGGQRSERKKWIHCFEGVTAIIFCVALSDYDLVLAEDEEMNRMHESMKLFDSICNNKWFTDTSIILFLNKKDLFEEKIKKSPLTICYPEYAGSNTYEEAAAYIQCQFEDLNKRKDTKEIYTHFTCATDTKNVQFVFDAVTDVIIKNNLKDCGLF
HPGD block: qHTS Assay for Inhibitors of HPGD (15-Hydroxyprostaglandin Dehydrogenase); purified HPGD, NADH fluorescence kinetic, PGE2 substrate; Potency, µM, most hits filed as inhibitors; 15-hydroxyprostaglandin dehydrogenase [NAD(+)] (Homo sapiens), P15428; 150,000 compounds, 4.3% hits
Target sequence (P15428 whole entry, looked up): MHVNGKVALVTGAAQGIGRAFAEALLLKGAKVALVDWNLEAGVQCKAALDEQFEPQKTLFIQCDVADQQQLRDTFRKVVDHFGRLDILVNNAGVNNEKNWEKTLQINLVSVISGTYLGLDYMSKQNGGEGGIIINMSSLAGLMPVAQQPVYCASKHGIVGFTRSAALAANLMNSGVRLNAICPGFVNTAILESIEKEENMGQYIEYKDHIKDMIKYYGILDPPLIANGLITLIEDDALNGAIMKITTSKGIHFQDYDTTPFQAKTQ
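20 nM HPGD preincubated 15 min at room temperature with compound in 50 mM Tris-HCl pH 8, 0.01% Tween 20. Started with 1 mM NAD+ and 30 uM prostaglandin E2; NADH fluorescence (360/450 nm) read 5 times over 30-s intervals, last minus first.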
HTT cytoprotect: qHTS Multiplex Assay to Identify Dual Action Probes in a Cell Model of Huntington: Cytoprotection (ATP); AID 1471, 2008; Potency, µM (doses to about 56.4 µM), usual class: activators; 230,000 compounds, 0.14% hits; PC12 HTT-Q103 induced, cytoprotection, ATP luminescence, 40 h; active means well fitted curve in the direction sought with a large enough effect; inconclusive means small, poorly fitted or top-dose-only effect, or another doubt; inactive means no such curve, though single readings can be large; an effect the other way counts as inactive or inconclusive; further: nearly all actives have a fitted effect of over 45% in size
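PC12 cells stably carrying ecdysone-inducible Htt exon 1 (Q103)–GFP were induced with 100 nM tebufenozide (final) alongside library compounds in a dose series. Cytoprotection was scored as retained ATP by ATPlite luminescence.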
PNC inhibitor: High Content Assay for Compounds that inhibit the Assembly of the Perinucleolar Compartment. PC3M PTB-GFP, PNC prevalence imaging, 16 h; active compounds read low. activity change (PNC), negative = inhibition, % at 10 µM. 140,000 compounds, 3.1% hits;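 active means readout at or below -70, meaning at least 70% loss of cells showing the perinucleolar compartment, a nuclear body marking cancer cells; inconclusive means readout between -30 and a set limit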
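PC3M cells stably expressing PTB-GFP, 750–1000 cells/well, treated 16 h at 37 °C with compound (23 nl of library stock), in duplicate. After paraformaldehyde fixation and Hoechst stain, imaged at 20x; PNC prevalence scored by image analysis.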
HttQ103 aggreg: qHTS Multiplex Assay to Identify Dual Action Probes in a Cell Model of Huntington: Aggregate Formation (GFP); PC12 HttQ103-GFP aggregates, Acumen cytometry, 40 h; Potency, µM (top dose mostly 46.1 µM), hits mostly inhibitors; 220,000 compounds, 1.1% hits; AID 1688, 2009; active means well fitted curve in the direction sought with a large enough effect; inconclusive means small, poorly fitted or top-dose-only effect, or another doubt; inactive means no such curve, though single readings can be large; an effect the other way counts as inactive or inconclusive; further: nearly all actives have a fitted effect of over 60% in size
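Ecdysone-promoter PC12 model expressing HTT exon 1 Q103 fused to GFP, induced by tebufenozide at 100 nM final. Compounds titrated; aggregates sized 1–25 µm scored on a 488 nm laser cytometer.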
Each line names hits and unclear results; the compound was inactive in the other large screens. Unless noted, the call rests on the fitted dose curve; in most records, active means well fitted inhibition curve with a large enough effect (not every such curve was filed as active); inconclusive means small, poorly fitted or top-dose-only effect, or another doubt; inactive means no such curve, though single readings can be large or run the other way.

CC(C)NC(=O)/C(=C/c1ccco1)c1ccccc1	none
CC1CCCC(C)N1NC(=S)Nc1ccc(OC(F)F)cc1 (stereo not given)	ALDH1A1 block inconclusive
COc1ccc(Cc2nnc(SCC(=O)N3CCCC(C)C3)o2)cc1 (stereo not given)	ALDH1A1 block 0.891µM (no result: HPGD block, HTT cytoprotect, PNC inhibitor, HttQ103 aggreg)
COc1ccc(C)cc1NC(=O)Cn1cnc2sc(C)c(S(=O)(=O)N3CCOCC3)c2c1=O	PNC inhibitor -100.0
Cc1ccccc1OCc1nc2ccc(S(=O)(=O)N3CCOCC3)cc2[nH]1	ALDH1A1 block 10µM, HPGD block 14µM
Cc1ccc(/C=C2\SC(=S)N(C3CCS(=O)(=O)C3)C2=O)o1 (stereo not given)	ALDH1A1 block inconclusive, HTT cytoprotect inconclusive (no result: HPGD block, PNC inhibitor)
CC(C)C(=O)c1cn(CC(=O)NCC2CCCO2)c2ccccc12 (stereo not given)	ALDH1A1 block 22µM
CC(=O)N(C)c1ccc(NC(=O)COc2ccc(Br)cc2C)cc1	none (no result: HTT cytoprotect)
Nc1c(C(=O)Nc2ccc(F)cc2)sc(=S)n1-c1ccccc1F	ALDH1A1 block 13µM (no result: HPGD block, PNC inhibitor)
CC(=O)N(C)Cc1ccc(C(=O)CCl)cc1	ALDH1A1 block 0.71µM (no result: HPGD block, PNC inhibitor)
Cc1cnc(C(=O)OCC(=O)Nc2ccc(C)c(S(=O)(=O)N(C)C)c2)cn1	none (no result: ALDH1A1 block, HPGD block, PNC inhibitor)
COc1ccccc1/C=C/C(=O)OCCN1CCOCC1	ALDH1A1 block inconclusive, HPGD block inconclusive, PNC inhibitor -87
CC(=O)Oc1cccc(N2C(=O)C3C(C2=O)C2C=CC3C23CC3)c1 (stereo not given)	ALDH1A1 block 20µM
COc1ccc(N2CCN(Cc3nc4c(c(=O)n(C)c(=O)n4C)n3CC(C)=O)CC2)cc1	none
N#C/C(=C\c1coc2ccccc2c1=O)C(N)=S	ALDH1A1 block 32µM (no result: HPGD block, PNC inhibitor)
C/C(=N\NC(=O)c1ccn(C)n1)c1ccc(NC(=O)C2CCCC2)cc1	HPGD block 14µM, PNC inhibitor inconclusive
c1csc(CNCc2ccncc2)c1	none (no result: HPGD block, PNC inhibitor)
O=C(N/N=C/c1ccc(N2CCCCC2)o1)c1ccccc1	ALDH1A1 block 25.1µM, HPGD block 15.8µM
N#Cc1cccnc1N1CCN(C(=O)c2ccco2)CC1	none (no result: ALDH1A1 block, HPGD block, PNC inhibitor)
Cc1ccccc1Oc1cc(-n2ncc(Cl)c(Cl)c2=O)ncn1	ALDH1A1 block 1.6µM, PNC inhibitor -87, HttQ103 aggreg inconclusive
Cc1ccc(-c2noc(CN(C(=O)Cc3ccccc3)C(C)C)n2)cc1	ALDH1A1 block inconclusive, PNC inhibitor -81
O=C(CCNc1ccc(F)cc1)c1ccco1	ALDH1A1 block 1.41µM
CC1(C)CC2C1CC[C@]1(C)CCC3C(C(=O)O)CC(=O)O[C@]32C1 (stereo not given in full)	none (no result: HTT cytoprotect, PNC inhibitor, HttQ103 aggreg)
Nc1c(S(=O)(=O)c2cccs2)c2nc3ccccc3nc2n1CC1CCCO1 (stereo not given)	ALDH1A1 block inconclusive, HPGD block inconclusive, PNC inhibitor inconclusive, HttQ103 aggreg 0.0022µM (no result: HTT cytoprotect)
COC(=O)c1ccc(N2C(=O)CC(Sc3n[nH]c(C)n3)C2=O)cc1 (stereo not given)	ALDH1A1 block 0.56µM, HPGD block 16µM
Cc1cc2c(=O)oc(-c3ccc(F)cc3)nc2s1	ALDH1A1 block 16µM (no result: HPGD block, PNC inhibitor)
COc1ccc(NC(=S)Nc2ccc3nc(C)c(C)nc3c2)cc1	none
CCOc1c(Br)ccc2c1sc1nc[nH]c(=O)c12	HttQ103 aggreg 11.2µM (no result: GoLoco inh red, HPGD block)
O=C(Cn1nnc2ccccc2c1=O)Nc1cccc(S(=O)(=O)N2CCOCC2)c1	none (no result: HPGD block, PNC inhibitor)
CN(C)CCCCOc1ccc(Br)cc1Cl	ALDH1A1 block inconclusive (no result: HPGD block, PNC inhibitor)
COc1cccc([C@@H]2Oc3ccc(OC)cc3[C@H](O)[C@H]2O)c1	none (no result: PNC inhibitor, HttQ103 aggreg)
Cc1ccc(S(=O)(=O)N(CC(=O)N2CCN(c3ccccc3F)CC2)C2CCCCC2)cc1	ALDH1A1 block inconclusive, HttQ103 aggreg inconclusive
O=C(Nc1cccnc1)c1noc2c1CCCC2	ALDH1A1 block 22µM
CSc1ccccc1NC(=O)c1ccc([N+](=O)[O-])cc1	ALDH1A1 block 14µM (no result: HPGD block, HTT cytoprotect, PNC inhibitor)
CCCc1cc(C(=O)Nc2ccc(F)cc2F)no1	none
COCCN(C(=O)Cc1cccs1)C(C(=O)NCc1ccc(OC)cc1)c1ccc(OC)cc1 (stereo not given)	ALDH1A1 block 2.2µM
N#Cc1nc(COc2ccccc2Cl)oc1N1CCCCCC1	ALDH1A1 block inconclusive, PNC inhibitor -121.7
COc1cc(/C=C2/CCC/C(=C\c3cc(O)c(OC)c(Cl)c3)C2=O)cc(Cl)c1O	ALDH1A1 block 14.1µM, HttQ103 aggreg inconclusive
C[C@@]1(C(=O)O)CCC[C@@H]1C(=O)O	none (no result: PNC inhibitor, HttQ103 aggreg)
COc1ccc2c(CC(=O)NCCN3C(=O)S/C(=C\c4cccnc4)C3=O)coc2c1	ALDH1A1 block 22µM (no result: HPGD block, PNC inhibitor)
O=S(=O)(c1ccc(NC(=S)NCCc2ccccc2)cc1)N1CCOCC1	none
c1ccc(-c2nc3ccccc3nc2-c2ccccn2)nc1	PNC inhibitor -85.6
Cn1c(SCc2nnc(-c3ccccc3)o2)nc2ccccc21	ALDH1A1 block 13µM (no result: HPGD block, PNC inhibitor)
CCOC(=O)c1cc(-c2nnc(SCC(=O)Nc3ccc(F)cc3)o2)c(C)nc1C	ALDH1A1 block 10µM, HPGD block 14.1µM
Cc1nn2c(CN(C(=O)CN3CCOCC3)c3ccccc3)nnc2c2ccccc12	ALDH1A1 block 18µM
COC(=O)N1CCC2(CC1)CN(C(c1ccccc1)c1ccccc1)C2	none (no result: PNC inhibitor, HttQ103 aggreg)
Nc1nc(Cl)cc(NCCO)n1	none (no result: PNC inhibitor, HttQ103 aggreg)
Cc1ccc(-c2csc(/C=C3\SC(C)C(=O)N3CC(=O)Nc3ccccc3F)n2)cc1 (stereo not given)	none (no result: ALDH1A1 block, HPGD block, PNC inhibitor)
COc1ccc(NS(=O)(=O)c2ccc3nc(COc4cccc5ccccc45)[nH]c3c2)cc1	ALDH1A1 block 22µM, HPGD block 35µM, HttQ103 aggreg inconclusive
COc1ccc(CNC(=O)C/C(C)=N/NC(=O)C23CC4CC(CC(C4)C2)C3)cc1	ALDH1A1 block 14.1µM (no result: HPGD block, PNC inhibitor)
CCC(C)n1c(SCc2ccccc2)nc2ccsc2c1=O (stereo not given)	none
CCOC(=O)N1CCC(NC(=O)c2sc3nc4n(c(=O)c3c2C)CCCC4)CC1	none

High-throughput results as filed in PubChem BioAssay.
